# Results from PMC7862700, “An all-to-all approach to the identification of sequence-specific readers for epigenetic DNA modifications on cytosine”.
# Key:
# Assay in all cases: DAPPL (digital affinity profiling via proximity ligation, sequencing); 10 mM Tris-HCl pH 7.5, 50 mM NaCl, 1 mM DTT, 4% glycerol, room temperature, 30 min; GST-TFs on glutathione beads, 16-mer random dsDNA library, 0.1% formaldehyde crosslink after washing; high values mean tight binding
# FLI1 = biological target: T1, FLI1 (Homo sapiens, UniProt Q01543 1-452); settings: protein: recombinant; tags: N-terminal GST; dsDNA, one strand shown
# T1 sequence: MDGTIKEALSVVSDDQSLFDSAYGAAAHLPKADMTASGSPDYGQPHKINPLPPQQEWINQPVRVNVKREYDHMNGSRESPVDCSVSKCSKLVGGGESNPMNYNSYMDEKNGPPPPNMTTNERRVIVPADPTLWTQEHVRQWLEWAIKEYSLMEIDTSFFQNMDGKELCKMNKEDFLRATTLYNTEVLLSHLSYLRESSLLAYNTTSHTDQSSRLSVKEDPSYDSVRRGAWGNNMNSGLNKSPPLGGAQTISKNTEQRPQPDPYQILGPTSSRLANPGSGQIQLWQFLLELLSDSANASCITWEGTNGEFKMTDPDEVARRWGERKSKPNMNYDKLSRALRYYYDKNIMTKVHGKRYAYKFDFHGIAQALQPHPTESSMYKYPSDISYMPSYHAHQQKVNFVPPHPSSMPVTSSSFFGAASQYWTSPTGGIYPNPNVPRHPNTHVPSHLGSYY
# Summary of the method: (§1)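 Pools of DNA-barcoded human transcription factors, expressed in yeast as GST fusions on glutathione beads and combined with a tag-only sample, were incubated with 200 nmole of a 16-mer random double-stranded DNA library. Incubation took 30 min at room temperature in Tris/NaCl/DTT/glycerol buffer and was followed by washing, 0.1% formaldehyde crosslinking, proximity ligation (BsaI/T4 ligase, 1 h, 37 °C), PCR amplification and sequencing on an Illumina NextSeq500. Binding signal is the ratio of a hexamer's read frequency for a factor to its frequency for the tag-only sample.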
# ELK1 = biological target: T2, ELK1 (Homo sapiens, UniProt P19419 1-428); settings: protein: recombinant; tags: N-terminal GST; dsDNA, one strand shown
# T2 sequence: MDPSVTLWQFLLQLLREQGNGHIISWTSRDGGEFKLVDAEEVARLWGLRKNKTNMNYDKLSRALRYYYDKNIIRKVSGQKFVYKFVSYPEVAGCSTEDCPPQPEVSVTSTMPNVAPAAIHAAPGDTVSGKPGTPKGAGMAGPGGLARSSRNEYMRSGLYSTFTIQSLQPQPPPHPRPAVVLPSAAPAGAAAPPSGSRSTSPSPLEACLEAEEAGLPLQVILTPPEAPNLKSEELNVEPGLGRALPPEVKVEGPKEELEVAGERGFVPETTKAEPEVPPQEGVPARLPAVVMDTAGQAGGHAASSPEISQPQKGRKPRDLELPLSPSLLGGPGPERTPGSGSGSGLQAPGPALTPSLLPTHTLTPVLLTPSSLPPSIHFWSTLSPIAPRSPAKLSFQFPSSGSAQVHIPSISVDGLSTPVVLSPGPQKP
# Summary of the method: as §1
# GABPA = biological target: T3, GABPA (Homo sapiens, UniProt Q06546 1-454); settings: protein: recombinant; tags: N-terminal GST; dsDNA, one strand shown
# T3 sequence: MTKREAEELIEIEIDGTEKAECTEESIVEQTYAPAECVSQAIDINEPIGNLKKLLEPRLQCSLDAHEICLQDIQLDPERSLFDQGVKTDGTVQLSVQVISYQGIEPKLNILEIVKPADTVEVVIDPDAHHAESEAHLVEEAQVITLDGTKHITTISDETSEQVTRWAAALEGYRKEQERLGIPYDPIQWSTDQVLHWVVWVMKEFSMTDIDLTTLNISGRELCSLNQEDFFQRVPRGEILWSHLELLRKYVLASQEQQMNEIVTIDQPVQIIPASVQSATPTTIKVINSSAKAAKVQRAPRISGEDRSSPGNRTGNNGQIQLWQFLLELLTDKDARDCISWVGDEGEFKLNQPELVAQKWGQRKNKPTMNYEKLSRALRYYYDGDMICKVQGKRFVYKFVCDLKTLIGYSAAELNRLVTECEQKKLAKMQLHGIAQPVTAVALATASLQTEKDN
# Summary of the method: as §1
# ERG = biological target: T4, ERG (Homo sapiens, UniProt P11308 1-479); settings: protein: recombinant; tags: N-terminal GST; dsDNA, one strand shown
# T4 sequence: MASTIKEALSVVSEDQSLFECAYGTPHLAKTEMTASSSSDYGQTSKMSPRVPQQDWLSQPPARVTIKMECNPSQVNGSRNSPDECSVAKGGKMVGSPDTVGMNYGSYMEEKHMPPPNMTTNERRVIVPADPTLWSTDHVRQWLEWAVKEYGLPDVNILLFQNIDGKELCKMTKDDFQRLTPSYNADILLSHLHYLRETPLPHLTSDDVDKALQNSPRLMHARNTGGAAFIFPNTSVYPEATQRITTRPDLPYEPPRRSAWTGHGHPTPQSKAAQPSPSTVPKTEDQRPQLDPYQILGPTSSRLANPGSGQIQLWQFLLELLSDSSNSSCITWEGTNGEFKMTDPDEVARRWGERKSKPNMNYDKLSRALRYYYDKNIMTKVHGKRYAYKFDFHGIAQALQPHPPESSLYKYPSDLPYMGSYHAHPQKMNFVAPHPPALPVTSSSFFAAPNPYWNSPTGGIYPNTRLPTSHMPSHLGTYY
# Summary of the method: as §1
# ELF1 = ELF1 (Homo sapiens, UniProt P32519 1-619); settings: protein: recombinant; tags: N-terminal GST; dsDNA, one strand shown
# Sequence of ELF1 (P32519 whole entry): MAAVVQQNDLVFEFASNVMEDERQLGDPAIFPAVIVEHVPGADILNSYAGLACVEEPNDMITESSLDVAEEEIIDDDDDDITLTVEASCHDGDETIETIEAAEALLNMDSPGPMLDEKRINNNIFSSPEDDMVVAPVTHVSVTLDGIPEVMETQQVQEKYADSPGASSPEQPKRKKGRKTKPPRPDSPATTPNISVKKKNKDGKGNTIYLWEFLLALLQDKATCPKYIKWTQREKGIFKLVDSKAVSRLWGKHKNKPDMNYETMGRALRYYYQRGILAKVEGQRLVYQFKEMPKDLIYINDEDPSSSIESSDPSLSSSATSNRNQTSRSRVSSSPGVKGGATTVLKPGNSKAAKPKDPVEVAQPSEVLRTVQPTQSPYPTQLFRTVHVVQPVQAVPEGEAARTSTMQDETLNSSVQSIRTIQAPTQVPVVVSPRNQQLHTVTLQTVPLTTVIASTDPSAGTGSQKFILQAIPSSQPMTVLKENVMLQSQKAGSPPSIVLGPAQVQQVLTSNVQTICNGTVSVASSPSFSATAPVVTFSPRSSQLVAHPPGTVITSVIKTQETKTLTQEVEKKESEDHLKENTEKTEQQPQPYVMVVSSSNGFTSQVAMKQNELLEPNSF
# Summary of the method: as §1
# EHF = biological target: T5, EHF (Homo sapiens, UniProt Q9NZC4 1-300); settings: protein: recombinant; tags: N-terminal GST; dsDNA, one strand shown
# T5 sequence: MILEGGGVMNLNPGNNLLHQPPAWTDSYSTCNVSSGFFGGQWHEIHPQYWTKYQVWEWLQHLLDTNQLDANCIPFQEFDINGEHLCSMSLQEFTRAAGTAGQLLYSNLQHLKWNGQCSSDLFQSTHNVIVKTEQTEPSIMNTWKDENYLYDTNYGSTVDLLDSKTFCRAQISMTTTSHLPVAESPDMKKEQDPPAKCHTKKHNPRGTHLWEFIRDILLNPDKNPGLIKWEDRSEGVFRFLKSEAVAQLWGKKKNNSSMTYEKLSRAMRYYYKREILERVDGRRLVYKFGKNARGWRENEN
# Summary of the method: as §1
# SPI1 = SPI1 (Homo sapiens, UniProt P17947 1-270); settings: protein: recombinant; tags: N-terminal GST; dsDNA, one strand shown
# Summary of the method: as §1
# SPIB = SPIB (Homo sapiens, UniProt Q01892 1-262); settings: protein: recombinant; tags: N-terminal GST; dsDNA, one strand shown
# Sequence of SPIB (Q01892 whole entry): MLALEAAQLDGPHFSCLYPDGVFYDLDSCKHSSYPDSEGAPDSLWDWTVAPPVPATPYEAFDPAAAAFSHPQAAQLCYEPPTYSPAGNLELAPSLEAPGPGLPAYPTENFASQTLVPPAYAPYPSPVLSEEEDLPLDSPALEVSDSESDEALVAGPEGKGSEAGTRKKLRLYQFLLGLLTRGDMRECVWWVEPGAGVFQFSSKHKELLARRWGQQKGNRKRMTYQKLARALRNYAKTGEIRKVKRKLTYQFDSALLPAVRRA
# Summary of the method: as §1
# ELK3 = biological target: T6, ELK3 (Homo sapiens, UniProt P41970 1-407); settings: protein: recombinant; tags: N-terminal GST; dsDNA, one strand shown
# T6 sequence: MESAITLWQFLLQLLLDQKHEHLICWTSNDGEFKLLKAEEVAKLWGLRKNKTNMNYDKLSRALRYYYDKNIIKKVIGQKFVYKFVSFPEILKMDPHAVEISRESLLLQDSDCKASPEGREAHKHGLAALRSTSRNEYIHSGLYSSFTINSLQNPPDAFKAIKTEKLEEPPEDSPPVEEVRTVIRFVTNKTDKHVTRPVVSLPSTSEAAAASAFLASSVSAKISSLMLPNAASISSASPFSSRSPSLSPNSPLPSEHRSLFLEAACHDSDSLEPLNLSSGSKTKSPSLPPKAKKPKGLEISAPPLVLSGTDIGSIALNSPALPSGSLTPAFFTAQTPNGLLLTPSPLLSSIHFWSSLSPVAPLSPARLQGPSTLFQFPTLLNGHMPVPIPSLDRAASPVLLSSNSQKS
# Summary of the method: as §1
# FEV = biological target: T7, FEV (Homo sapiens, UniProt Q99581 1-238); settings: protein: recombinant; tags: N-terminal GST; dsDNA, one strand shown
# T7 sequence: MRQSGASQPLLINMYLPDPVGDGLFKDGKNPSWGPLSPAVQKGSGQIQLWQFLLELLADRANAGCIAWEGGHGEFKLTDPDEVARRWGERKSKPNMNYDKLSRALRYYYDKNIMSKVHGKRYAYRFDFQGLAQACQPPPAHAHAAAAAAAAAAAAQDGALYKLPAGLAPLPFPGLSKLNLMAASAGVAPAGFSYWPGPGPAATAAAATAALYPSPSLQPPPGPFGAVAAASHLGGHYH
# Summary of the method: as §1
# ETV5 = ETV5 (Homo sapiens, UniProt P41161 1-510); settings: protein: recombinant; tags: N-terminal GST; dsDNA, one strand shown
# Sequence of ETV5 (P41161 whole entry): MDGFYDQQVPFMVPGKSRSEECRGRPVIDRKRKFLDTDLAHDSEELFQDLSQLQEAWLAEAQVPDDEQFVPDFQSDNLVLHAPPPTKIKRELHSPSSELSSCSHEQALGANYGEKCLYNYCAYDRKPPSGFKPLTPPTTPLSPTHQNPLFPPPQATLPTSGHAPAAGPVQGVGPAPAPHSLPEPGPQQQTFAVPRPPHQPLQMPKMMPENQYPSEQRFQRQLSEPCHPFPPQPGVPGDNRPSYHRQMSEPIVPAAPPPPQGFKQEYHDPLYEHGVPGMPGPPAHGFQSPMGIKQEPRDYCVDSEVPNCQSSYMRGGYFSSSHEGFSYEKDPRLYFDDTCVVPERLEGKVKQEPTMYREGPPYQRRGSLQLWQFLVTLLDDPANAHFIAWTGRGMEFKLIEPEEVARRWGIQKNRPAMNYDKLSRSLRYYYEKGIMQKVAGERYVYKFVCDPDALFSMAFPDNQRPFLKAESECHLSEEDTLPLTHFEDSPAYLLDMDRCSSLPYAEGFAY
# Summary of the method: as §1
# HSF1 = HSF1 (Homo sapiens, UniProt Q00613 1-529); settings: protein: recombinant; tags: N-terminal GST; chain copies: 3; dsDNA, one strand shown
# Sequence of HSF1 (Q00613 whole entry): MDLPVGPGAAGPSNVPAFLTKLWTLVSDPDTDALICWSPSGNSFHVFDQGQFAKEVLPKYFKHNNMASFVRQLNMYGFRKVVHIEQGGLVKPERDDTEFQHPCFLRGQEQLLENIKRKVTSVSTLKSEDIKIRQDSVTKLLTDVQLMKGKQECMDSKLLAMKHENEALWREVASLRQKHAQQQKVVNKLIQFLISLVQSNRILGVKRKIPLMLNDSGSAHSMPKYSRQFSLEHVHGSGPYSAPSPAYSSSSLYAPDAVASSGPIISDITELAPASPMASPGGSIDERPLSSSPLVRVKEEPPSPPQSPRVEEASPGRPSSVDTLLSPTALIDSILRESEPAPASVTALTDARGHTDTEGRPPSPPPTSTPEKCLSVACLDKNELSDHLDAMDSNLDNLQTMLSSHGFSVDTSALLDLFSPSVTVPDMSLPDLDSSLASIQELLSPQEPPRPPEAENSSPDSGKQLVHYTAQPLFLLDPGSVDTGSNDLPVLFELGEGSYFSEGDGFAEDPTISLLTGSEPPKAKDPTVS
# Summary of the method: as §1
# SPIC = biological target: T8, SPIC (Homo sapiens, UniProt Q8N5J4 1-248); settings: protein: recombinant; tags: N-terminal GST; dsDNA, one strand shown
# T8 sequence: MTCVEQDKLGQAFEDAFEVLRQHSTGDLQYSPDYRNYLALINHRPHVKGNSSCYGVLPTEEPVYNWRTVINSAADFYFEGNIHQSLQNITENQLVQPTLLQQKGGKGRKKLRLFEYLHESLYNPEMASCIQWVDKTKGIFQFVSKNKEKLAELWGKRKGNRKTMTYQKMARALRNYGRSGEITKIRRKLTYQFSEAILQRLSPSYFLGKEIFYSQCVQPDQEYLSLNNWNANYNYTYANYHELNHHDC
# Summary of the method: as §1
# ELF4 = ELF4 (Homo sapiens, UniProt Q99607 1-663); settings: protein: recombinant; tags: N-terminal GST; dsDNA, one strand shown
# Sequence of ELF4 (Q99607 whole entry): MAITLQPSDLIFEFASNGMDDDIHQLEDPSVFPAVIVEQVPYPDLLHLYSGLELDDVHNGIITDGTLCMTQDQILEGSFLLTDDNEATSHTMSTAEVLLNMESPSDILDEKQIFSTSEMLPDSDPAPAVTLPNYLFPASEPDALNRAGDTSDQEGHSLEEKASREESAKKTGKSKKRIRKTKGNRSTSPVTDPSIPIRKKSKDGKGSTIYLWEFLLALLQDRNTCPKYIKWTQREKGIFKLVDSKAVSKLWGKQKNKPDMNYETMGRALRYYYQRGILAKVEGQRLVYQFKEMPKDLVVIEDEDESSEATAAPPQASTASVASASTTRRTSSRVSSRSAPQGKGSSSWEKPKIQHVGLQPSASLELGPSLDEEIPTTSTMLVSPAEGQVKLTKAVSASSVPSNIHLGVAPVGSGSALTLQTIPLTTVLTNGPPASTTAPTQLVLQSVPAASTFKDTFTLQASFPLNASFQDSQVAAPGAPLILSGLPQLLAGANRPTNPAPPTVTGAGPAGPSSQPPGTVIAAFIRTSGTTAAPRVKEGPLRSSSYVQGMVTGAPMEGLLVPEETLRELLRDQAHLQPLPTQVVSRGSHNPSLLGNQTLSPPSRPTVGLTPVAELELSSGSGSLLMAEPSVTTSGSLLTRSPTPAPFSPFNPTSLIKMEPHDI
# Summary of the method: as §1
# ELK4 = biological target: T9, ELK4 (Homo sapiens, UniProt P28324-2 1-405); settings: protein: recombinant; tags: N-terminal GST; dsDNA, one strand shown
# T9 sequence: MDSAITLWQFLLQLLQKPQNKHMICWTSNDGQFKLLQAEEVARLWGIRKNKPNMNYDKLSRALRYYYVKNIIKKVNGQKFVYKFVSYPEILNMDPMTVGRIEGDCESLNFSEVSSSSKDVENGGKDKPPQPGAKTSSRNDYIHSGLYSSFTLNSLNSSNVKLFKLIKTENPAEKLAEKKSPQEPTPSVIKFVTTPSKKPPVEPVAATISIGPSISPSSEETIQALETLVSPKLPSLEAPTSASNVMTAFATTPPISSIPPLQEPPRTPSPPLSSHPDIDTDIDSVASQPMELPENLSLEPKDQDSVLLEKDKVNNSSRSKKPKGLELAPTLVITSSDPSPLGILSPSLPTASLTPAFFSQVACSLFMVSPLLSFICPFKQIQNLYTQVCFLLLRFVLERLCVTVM
# Summary of the method: as §1
# ETV2 = biological target: T10, ETV2 (Homo sapiens, UniProt O00321 1-342); settings: protein: recombinant; tags: N-terminal GST; dsDNA, one strand shown
# T10 sequence: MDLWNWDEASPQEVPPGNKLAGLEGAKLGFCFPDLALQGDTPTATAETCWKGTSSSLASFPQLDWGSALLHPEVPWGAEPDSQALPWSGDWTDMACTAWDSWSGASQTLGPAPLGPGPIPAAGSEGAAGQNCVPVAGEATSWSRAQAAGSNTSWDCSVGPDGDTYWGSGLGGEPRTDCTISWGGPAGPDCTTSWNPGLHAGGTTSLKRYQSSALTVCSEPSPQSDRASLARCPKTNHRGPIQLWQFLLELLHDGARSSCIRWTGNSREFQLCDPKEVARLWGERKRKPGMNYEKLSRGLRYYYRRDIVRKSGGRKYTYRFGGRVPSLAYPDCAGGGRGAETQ
# Summary of the method: as §1
# ELF3 = biological target: T11, ELF3 (Homo sapiens, UniProt P78545 1-371); settings: protein: recombinant; tags: N-terminal GST; dsDNA, one strand shown
# T11 sequence: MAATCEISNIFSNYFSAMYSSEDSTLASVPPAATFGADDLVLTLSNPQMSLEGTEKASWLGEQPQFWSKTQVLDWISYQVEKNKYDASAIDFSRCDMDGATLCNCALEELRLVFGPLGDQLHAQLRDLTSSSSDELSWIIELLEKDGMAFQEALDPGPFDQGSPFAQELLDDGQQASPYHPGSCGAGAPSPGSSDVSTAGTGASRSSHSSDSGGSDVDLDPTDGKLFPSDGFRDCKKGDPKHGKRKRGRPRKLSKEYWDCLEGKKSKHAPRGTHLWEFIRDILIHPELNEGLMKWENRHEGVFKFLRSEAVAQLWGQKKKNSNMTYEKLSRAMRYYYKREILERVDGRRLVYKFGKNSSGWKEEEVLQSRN
# Summary of the method: as §1
# CRX = CRX (Homo sapiens, UniProt O43186 1-299); settings: protein: recombinant; tags: N-terminal GST; dsDNA, one strand shown
# Sequence of CRX (O43186 whole entry): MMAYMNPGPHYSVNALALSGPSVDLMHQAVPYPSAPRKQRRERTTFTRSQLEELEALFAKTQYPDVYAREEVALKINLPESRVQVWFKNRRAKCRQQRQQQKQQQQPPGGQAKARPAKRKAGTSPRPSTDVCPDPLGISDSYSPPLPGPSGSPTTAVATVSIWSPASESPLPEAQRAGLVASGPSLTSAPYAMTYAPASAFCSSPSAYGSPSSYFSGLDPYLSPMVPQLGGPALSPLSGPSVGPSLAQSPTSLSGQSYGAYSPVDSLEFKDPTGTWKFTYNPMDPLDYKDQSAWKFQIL
# Summary of the method: as §1
# ETV1 = ETV1 (Homo sapiens, UniProt P50549 1-477); settings: protein: recombinant; tags: N-terminal GST; dsDNA, one strand shown
# Sequence of ETV1 (P50549 whole entry): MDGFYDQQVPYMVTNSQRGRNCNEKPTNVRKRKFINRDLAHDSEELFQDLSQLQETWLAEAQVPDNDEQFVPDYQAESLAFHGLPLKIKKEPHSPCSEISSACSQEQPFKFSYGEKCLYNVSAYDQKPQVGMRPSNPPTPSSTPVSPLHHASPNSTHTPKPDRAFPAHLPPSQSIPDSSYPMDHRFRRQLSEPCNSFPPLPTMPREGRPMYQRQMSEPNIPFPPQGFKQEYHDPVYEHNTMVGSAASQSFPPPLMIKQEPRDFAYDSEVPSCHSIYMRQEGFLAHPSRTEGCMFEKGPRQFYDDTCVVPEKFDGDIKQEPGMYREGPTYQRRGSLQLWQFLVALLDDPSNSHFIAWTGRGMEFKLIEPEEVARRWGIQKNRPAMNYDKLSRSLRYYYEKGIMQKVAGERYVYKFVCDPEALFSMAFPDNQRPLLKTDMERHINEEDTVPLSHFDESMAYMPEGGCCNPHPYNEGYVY
# Summary of the method: as §1
sequence,measurement,setting,value
GCTAGC,binding signal,FLI1,"1.17 fold enrichment (6-mer frequency, TF over GST control)"
same,binding signal,ELK1,"1.23 fold enrichment (6-mer frequency, TF over GST control)"
same,binding signal,GABPA,"1.18 fold enrichment (6-mer frequency, TF over GST control)"
same,binding signal,ERG,"1.22 fold enrichment (6-mer frequency, TF over GST control)"
same,binding signal,ELF1,"1.18 fold enrichment (6-mer frequency, TF over GST control)"
same,binding signal,EHF,"1.19 fold enrichment (6-mer frequency, TF over GST control)"
same,binding signal,SPI1,"1.29 fold enrichment (6-mer frequency, TF over GST control)"
same,binding signal,SPIB,"1.17 fold enrichment (6-mer frequency, TF over GST control)"
same,binding signal,ELK3,"1.22 fold enrichment (6-mer frequency, TF over GST control)"
same,binding signal,FEV,"1.31 fold enrichment (6-mer frequency, TF over GST control)"
same,binding signal,ETV5,"1.24 fold enrichment (6-mer frequency, TF over GST control)"
same,binding signal,HSF1,"1.19 fold enrichment (6-mer frequency, TF over GST control)"
same,binding signal,SPIC,"1.28 fold enrichment (6-mer frequency, TF over GST control)"
same,binding signal,ELF4,"1.3 fold enrichment (6-mer frequency, TF over GST control)"
same,binding signal,ELK4,"1.23 fold enrichment (6-mer frequency, TF over GST control)"
same,binding signal,ETV2,"1.39 fold enrichment (6-mer frequency, TF over GST control)"
same,binding signal,ELF3,"1.2 fold enrichment (6-mer frequency, TF over GST control)"
same,binding signal,CRX,"1.05 fold enrichment (6-mer frequency, TF over GST control)"
same,binding signal,ETV1,"1.24 fold enrichment (6-mer frequency, TF over GST control)"
